In the library only some 4.6% were active in any assay of this set; here they are far more common.
D1 agonist = Allosteric Agonists of the Human D1 Dopamine Receptor: qHTS | D(1A) dopamine receptor (Homo sapiens), P21728 | activation, % at 2 µM | AID 504660, 2011 | HEK293 T-REx D1 cells, calcium flux, agonist mode | hit rate 1% among 360,000
Target sequence (P21728 whole entry, looked up): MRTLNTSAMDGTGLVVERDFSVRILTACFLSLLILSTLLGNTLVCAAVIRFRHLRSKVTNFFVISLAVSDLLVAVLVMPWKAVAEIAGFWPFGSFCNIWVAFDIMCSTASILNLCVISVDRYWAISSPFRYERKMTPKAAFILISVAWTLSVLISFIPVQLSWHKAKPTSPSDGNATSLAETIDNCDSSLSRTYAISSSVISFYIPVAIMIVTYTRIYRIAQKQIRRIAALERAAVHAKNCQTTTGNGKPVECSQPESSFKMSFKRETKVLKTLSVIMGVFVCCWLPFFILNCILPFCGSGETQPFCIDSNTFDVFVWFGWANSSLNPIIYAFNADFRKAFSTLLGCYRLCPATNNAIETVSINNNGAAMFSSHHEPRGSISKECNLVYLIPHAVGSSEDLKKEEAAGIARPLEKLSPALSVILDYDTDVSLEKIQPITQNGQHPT
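Agonism was scored from calcium flux recorded over 180 s (1 read/s) after pintool compound addition, following a 10-cycle baseline. Cells were inducible force-coupled HEK293 TREx D1, plated overnight at 30 C and loaded with no-wash calcium dye.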
D1 potentiator = Potentiators of Human D1 Dopamine Receptor: qHTS | D(1A) dopamine receptor (Homo sapiens), P21728 | AID 504651, 2011 | potentiation, % at 10 µM | HEK293 TREx D1 cells, calcium flux, dopamine EC20 potentiation | hit rate 0.036% among 360,000; in the data active = potentiation above about 30%
TRHR agonist = qHTS for Small Molecule Agonists and Allosteric Enhancers of Human TRH Receptor: Primary Screen for Agonists; Thyrotropin-releasing hormone receptor (Homo sapiens), P34981; hit rate 0.18% among 360,000; activation, % at 2 µM; TRHR cells, calcium flux fluo-8, FDSS agonist mode
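Read-out: compound-evoked intracellular calcium rise in TRHR cells, fluo-8 dye, kinetic FDSS fluorescence at 1 s/cycle following a 10-cycle baseline. Cells cultured overnight before dye loading (30 min–1.5 h, RT).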
TRHR PAM = qHTS for Small Molecule Agonists and Allosteric Enhancers of Human TRH Receptor: Primary Screen for Enhancers; Thyrotropin-releasing hormone receptor (Homo sapiens), P34981; TRHR cells, fluo-8 calcium fluorescence, EC20 TRH enhancement; enhancement, % at 2 µM; hit rate 0.66% among 360,000; AID 493056, 2011; in the data active = enhancement above about 30%
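TRHR-expressing cells loaded with fluo-8 calcium dye were read kinetically (ex 480/em 530) during compound addition, then stimulated with an EC20 of TRH (10 nM final). Enhancement of the Gq-mediated intracellular calcium response was scored.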
D1 antagonist = Antagonist of Human D 1 Dopamine Receptor: qHTS | D(1A) dopamine receptor (Homo sapiens), P21728 | HEK293 TREx D1 cells, calcium flux, dopamine EC80; hits give low values | activity change, negative = inhibition, % at 10 µM | hit rate 3.2% among 360,000 | AID 504652, 2011; in the data active = activity change below about -30%
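Calcium flux readout: force-coupled, inducible Hek293 Trex D1 line, cells induced overnight at 30 C with tetracycline, dye-loaded 30–90 min at RT. Antagonism scored against EC80 dopamine challenge given 180 s after compound.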
Large screens that a line does not name were inactive; ! = not active in a repeat. Cut-off read from the data, not from the text of the source, unless noted: active = activation above about 30%; inactive = the rest.

CCOC(=O)N1CCN(CC(O)COCc2ccccc2)CC1 (configuration not stated)	none
Cc1ccc(NC2=C(Cl)C(=O)OC2OC(=O)c2ccco2)cc1C (configuration not stated)	D1 antagonist -30
COc1ccc(C(=O)Nc2ccc(S(=O)(=O)Nc3cc(C)nc(C)n3)cc2)cc1OC	none
Cc1nc(-c2ccccc2)sc1C(=O)CSc1ccc(Br)cc1	D1 antagonist -36
COC(=O)N/N=C/c1cc(Br)ccc1O	none
CC(C)(C)c1ccc(C(=O)NC(=S)NNC(=O)c2cccs2)cc1	D1 agonist 366.6, TRHR agonist 33.6
CCOC(=O)c1c(NC(=O)CSc2nnc(-c3ccccc3)o2)sc(C(C)=O)c1C	none
CCCCCNC(=O)c1cc(S(=O)(=O)N2CCCCC2)ccc1F	D1 antagonist -62
CN(C)CCCN1c2ccccc2Sc2ccccc21	D1 agonist 42, D1 antagonist -81
Cc1c(NC(=O)c2cc(-c3ccc(Cl)cc3)on2)c(=O)n(-c2ccccc2)n1C	TRHR PAM 30!
Cc1ccc(S(=O)(=O)N(C)C)cc1NC(=O)C(C)N(C)CCOc1ccc(Cl)cc1 (configuration not stated)	D1 agonist 30 (no result: D1 potentiator)
CC(=O)c1ccc(OCc2cc(C(=O)N3CCOCC3)no2)cc1	none
Cc1onc(-c2c(F)cccc2Cl)c1C(=O)NC(=S)Nc1c(C)n(C)n(-c2ccccc2)c1=O	D1 antagonist -67
O=C(Nc1cccc(F)c1)Nc1cccc(Cl)c1	D1 antagonist -53.4
Cc1nn(-c2ccccc2)c2c1C(=O)N(c1ccccc1)C(=O)C(C)(C)C2	D1 antagonist -39.6
Cc1ccc(C)c(Nc2ccc3nonc3c2[N+](=O)[O-])c1	none
CC(=O)Nc1nc(-c2ccc([N+](=O)[O-])cc2)cs1	none
COc1cccc(Nc2nc3cc(C)ccc3nc2NS(=O)(=O)c2ccc(Cl)cc2)c1	D1 agonist 58, D1 antagonist -50
COc1ccc2c(c1)CC(C(=O)NCCCN1CCN(c3ccccc3F)CC1)CO2 (configuration not stated)	none
CCN1C(=O)C(Cc2nc3ccccc3c(=O)n2-c2ccc(OC)cc2)c2ccccc21 (configuration not stated)	none
C=CCn1c(N)c(C(=O)OC(C)(C)C)c2nc3ccccc3nc21	none
CCOc1cccc(-c2cc(C(=O)Nc3ccon3)c3ccccc3n2)c1	none
CC(C)(C)c1ccc(C(=O)NCC(=O)OCc2ccc([N+](=O)[O-])cc2)cc1	D1 antagonist -35
Cc1ccc(OCc2n[nH]c(=S)n2-c2ccccc2)cc1C	none
Cc1ccc(-c2cn3nc(-c4ccccc4)c(-c4ccccc4)nc3n2)cc1	D1 agonist 43
Cc1nc(/C=C/c2ccccc2)[nH]c(=O)c1-c1ccccc1	D1 antagonist -42.9
Cc1ccc(NC(=O)CSc2nc(-c3ccco3)cc(C(F)(F)F)n2)cc1	D1 antagonist -35
CC(C)N1CCN(S(=O)(=O)c2ccc3ccccc3c2)CC1	D1 antagonist -91.8
Cc1ccc2nc(-c3ccc(N4C(=O)CC(N5CCN(CCO)CC5)C4=O)cc3)sc2c1 (configuration not stated)	D1 antagonist -36
O=C(c1ccc2c(=O)n3c(nc2c1)CCCCC3)N1CCN(c2ccc(F)cc2)CC1	D1 antagonist -49.9
COc1ccc(Cl)cc1-n1nnc(-c2nc(-c3ccccc3)no2)c1C	D1 antagonist -57
O=C(COc1ccc(Cl)cc1)NCc1ccccc1	none
COCCCNC(=O)/C(C#N)=C/c1ccc(F)cc1	none
COC(=O)c1ccc(S(=O)(=O)NCc2ccc(OC)cc2)n1C	none
COc1ccc(C(=O)C2CCN(C(=O)c3ccc(C)cc3)CC2)cc1	none
Cn1c(CCN2CCCCC2)nc2cc(NS(=O)(=O)c3ccccc3)ccc21	none
CC(=O)N1c2ccc(S(=O)(=O)NCc3ccc(Cl)cc3)cc2CC1C (configuration not stated)	D1 antagonist -32
O=C1C(Cl)=C(NCCc2ccccc2)C(=O)N1CCc1ccccc1	none
CC(=O)N1CCN(c2cc(N3CCCC3)c(F)cc2[N+](=O)[O-])CC1	none
O=C(CCN1CCC(c2ccc(Cl)s2)=N1)c1ccc(Cl)s1	D1 agonist 40.0
CC1CCN(C(=O)Cn2cc(SCC(=O)NCc3ccccc3Cl)c3ccccc32)CC1	none
CN(C)CCNc1nc2sc3c(c2c(=O)n1Cc1ccccc1)CCCCC3	D1 agonist 65.2
CCOc1ccc2oc(=O)cc(CN3CCN(c4ccccc4OC)CC3)c2c1	TRHR PAM 47
CCc1cccc(C)c1NC(=O)C1CCN(c2nnc(C)c3c(C)n(-c4ccccc4)nc23)CC1	none
CCn1c(C)c(C2N3CC4(C)CN2CC(CC)(C3)C4=O)c2ccccc21 (configuration not stated)	none
COc1cc(CNCCc2ccc(F)cc2)ccc1OCc1ccc(Cl)nc1	D1 agonist 92, D1 antagonist -40
O=C1C=C(c2ccccc2)C(=O)N1Nc1ccccc1	TRHR PAM 33
Cc1nc(CC(=O)Nc2cccc(C)c2C)cs1	none
Cc1cc(Cl)ccc1OC(C)C(=O)NN=C1CCCCCC1 (configuration not stated)	D1 antagonist -31.3 (no result: D1 potentiator)
Cc1cc(N2CCC(C(=O)Nc3ccc(F)cc3F)CC2)n2nc(C)c(-c3ccc(Cl)cc3)c2n1	none
CCOC(=O)C(C)Oc1ccc2c(CC)cc(=O)oc2c1C (configuration not stated)	none
COC(=O)c1ccccc1NC1CC(=O)N(c2c(C)cccc2C)C1=O (configuration not stated)	TRHR PAM 33
Cc1cccc(-c2ncc(S(=O)(=O)C(C)(C)C)c(N)n2)c1	none
O=C(N/N=C/c1sc2ccccc2c1O)c1cccc2ccccc12	D1 agonist 31

Screening data from PubChem.
